Unmarked numbers belong to inactive results.
Assays:
Assay in all cases: log2 ratio of Biotin-Ahx-Ub-VS probe labelling (fragment/DMSO); higher = less target engagement (more negative = stronger competition), active = hit call of the paper (q ≤ 0.05, log2 ratio ≤ -1)
Details in all cases: compound concentration: 200 uM; treatment time: 3 h
[1] = compound: CC(C)CN(C1CC1)C(=O)CCl
Outline: (§1)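 HEK293T lysate (495 µg per sample, in Tris/CHAPS/IGEPAL buffer with protease inhibitors) was exposed in triplicate for 3 h to fragment at 200 µM or to vehicle, then to Biotin-Ahx-Ub-VS at 0.5 µM final for 1 h. Labelled DUBs were enriched on NeutrAvidin, digested with LysC and trypsin, and analysed by diaPASEF LC-MS/MS. Spectronaut label-free quantities were normalised to the global median, and values are average log2 ratios of fragment over vehicle from an unpaired t-test. Only proteins with ≥2 unique peptides were used.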

[2] = compound: CC(NC(=O)CCl)c1cccs1
Outline: as §1

[3] = compound: CC1CCCCC1NC(=O)CCl
Outline: as §1

[4] = compound: CC1CCCCN1C(=O)CCl
Outline: as §1

[5] = compound: CC1CN(CC(C)O1)C(=O)CCl
Outline: as §1

[6] = compound: CN(C1CCCCC1)C(=O)CCl
Outline: as §1

[7] = compound: Cc1cc(NC(=O)CCl)no1
Outline: as §1

[8] = compound: Cc1cccc(NC(=O)CCl)c1
Outline: as §1

[9] = compound: Cc1nc(NC(=O)CCl)sc1C
Outline: as §1

[10] = compound: Cc1nnc(NC(=O)CCl)s1
Outline: as §1

[11] = compound: Cl.Cc1ncsc1CNC(=O)CCl
Outline: as §1

[12] = compound: ClCC(=O)N1CCCCCCC1
Outline: as §1

[13] = compound: ClCC(=O)NC1(CCCC1)C#N
Outline: as §1

[14] = compound: ClCC(=O)NCC1CCC1
Outline: as §1

[15] = compound: ClCC(=O)NCC1CCCO1
Outline: as §1

[16] = compound: ClCC(=O)NCc1ccco1
Outline: as §1

[17] = compound: ClCC(=O)Nc1cccc(Cl)c1
Outline: as §1

[18] = compound: ClCC(=O)NC(C1CC1)C1CC1
Outline: as §1

UniProt P09936, sequence (P09936 whole entry, looked up): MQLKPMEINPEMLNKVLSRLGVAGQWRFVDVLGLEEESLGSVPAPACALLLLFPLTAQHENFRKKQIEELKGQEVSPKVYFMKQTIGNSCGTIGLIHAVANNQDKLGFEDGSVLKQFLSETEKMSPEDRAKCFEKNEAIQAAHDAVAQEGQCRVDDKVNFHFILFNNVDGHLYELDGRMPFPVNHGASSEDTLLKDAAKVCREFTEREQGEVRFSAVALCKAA
UniProt Q96FW1, sequence (Q96FW1 whole entry): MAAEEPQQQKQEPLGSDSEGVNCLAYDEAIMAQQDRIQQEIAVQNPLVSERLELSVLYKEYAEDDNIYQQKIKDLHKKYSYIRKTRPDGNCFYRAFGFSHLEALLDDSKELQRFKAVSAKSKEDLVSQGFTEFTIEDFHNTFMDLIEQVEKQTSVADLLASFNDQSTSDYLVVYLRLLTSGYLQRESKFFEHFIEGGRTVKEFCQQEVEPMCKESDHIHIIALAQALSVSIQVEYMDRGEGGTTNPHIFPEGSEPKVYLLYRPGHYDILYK
UniProt O00507, sequence (O00507 whole entry): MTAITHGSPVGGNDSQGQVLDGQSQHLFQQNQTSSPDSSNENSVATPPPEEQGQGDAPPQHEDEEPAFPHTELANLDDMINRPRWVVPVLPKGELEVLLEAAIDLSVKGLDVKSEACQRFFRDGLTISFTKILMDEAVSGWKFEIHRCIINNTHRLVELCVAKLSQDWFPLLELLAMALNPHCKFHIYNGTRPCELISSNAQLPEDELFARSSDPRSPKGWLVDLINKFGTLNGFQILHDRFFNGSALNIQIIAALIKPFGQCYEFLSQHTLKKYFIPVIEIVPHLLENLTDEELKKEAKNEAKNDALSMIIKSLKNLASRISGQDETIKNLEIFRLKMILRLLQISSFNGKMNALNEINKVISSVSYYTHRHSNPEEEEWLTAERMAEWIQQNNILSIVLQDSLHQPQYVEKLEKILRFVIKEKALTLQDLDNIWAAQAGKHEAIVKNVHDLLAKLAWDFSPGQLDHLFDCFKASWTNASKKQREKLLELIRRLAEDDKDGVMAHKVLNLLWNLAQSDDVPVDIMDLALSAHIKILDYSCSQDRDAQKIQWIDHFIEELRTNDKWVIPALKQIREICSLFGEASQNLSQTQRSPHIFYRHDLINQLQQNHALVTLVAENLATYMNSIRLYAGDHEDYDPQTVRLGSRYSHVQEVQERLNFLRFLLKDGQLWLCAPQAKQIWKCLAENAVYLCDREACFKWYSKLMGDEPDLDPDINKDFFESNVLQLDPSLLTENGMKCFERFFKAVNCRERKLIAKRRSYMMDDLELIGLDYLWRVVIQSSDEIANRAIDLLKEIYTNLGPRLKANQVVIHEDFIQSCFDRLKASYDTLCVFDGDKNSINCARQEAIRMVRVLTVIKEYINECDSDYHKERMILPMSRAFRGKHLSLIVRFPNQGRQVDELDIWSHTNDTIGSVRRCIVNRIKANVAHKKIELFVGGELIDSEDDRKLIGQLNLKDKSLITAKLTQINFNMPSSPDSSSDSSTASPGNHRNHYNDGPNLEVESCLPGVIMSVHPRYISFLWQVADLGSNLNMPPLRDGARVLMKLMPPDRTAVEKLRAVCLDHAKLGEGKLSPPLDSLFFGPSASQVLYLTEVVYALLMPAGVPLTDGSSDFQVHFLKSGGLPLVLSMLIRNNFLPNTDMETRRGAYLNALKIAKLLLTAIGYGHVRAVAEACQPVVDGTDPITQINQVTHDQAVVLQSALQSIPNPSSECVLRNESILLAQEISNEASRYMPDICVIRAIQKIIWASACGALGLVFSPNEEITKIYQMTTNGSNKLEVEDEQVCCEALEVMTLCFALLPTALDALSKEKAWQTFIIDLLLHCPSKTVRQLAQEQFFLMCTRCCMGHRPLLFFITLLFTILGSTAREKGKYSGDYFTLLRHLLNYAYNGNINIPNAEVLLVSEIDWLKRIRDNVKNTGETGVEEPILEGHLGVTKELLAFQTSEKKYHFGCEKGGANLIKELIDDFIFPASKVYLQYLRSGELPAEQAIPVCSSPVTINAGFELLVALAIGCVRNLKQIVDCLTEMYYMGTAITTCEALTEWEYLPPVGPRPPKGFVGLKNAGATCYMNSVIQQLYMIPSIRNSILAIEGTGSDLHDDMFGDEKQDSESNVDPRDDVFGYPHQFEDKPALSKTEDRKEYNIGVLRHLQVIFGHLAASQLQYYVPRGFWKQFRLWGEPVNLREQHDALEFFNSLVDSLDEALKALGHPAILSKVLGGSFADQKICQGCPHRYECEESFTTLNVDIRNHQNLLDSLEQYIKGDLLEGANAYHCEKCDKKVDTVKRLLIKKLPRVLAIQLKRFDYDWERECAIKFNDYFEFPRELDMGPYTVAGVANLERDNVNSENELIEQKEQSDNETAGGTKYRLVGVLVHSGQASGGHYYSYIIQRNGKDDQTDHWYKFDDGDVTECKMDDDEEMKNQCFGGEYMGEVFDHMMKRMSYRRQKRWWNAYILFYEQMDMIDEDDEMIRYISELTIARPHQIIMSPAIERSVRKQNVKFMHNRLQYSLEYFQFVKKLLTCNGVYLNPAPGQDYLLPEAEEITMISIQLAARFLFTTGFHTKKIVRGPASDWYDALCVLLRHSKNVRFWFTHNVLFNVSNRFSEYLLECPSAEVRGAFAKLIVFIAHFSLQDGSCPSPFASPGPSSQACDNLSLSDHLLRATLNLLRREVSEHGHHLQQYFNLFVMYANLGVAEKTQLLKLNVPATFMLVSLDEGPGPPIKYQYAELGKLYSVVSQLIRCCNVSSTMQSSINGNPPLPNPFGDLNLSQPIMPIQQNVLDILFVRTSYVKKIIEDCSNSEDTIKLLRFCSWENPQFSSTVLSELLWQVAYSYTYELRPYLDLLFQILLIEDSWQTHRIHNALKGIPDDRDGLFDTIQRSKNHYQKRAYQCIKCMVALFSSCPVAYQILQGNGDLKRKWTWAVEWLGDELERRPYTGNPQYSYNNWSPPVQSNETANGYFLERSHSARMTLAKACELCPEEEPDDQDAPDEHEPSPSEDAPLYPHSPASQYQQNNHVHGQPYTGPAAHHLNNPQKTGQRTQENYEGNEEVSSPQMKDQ
UniProt P54578, sequence (P54578 whole entry): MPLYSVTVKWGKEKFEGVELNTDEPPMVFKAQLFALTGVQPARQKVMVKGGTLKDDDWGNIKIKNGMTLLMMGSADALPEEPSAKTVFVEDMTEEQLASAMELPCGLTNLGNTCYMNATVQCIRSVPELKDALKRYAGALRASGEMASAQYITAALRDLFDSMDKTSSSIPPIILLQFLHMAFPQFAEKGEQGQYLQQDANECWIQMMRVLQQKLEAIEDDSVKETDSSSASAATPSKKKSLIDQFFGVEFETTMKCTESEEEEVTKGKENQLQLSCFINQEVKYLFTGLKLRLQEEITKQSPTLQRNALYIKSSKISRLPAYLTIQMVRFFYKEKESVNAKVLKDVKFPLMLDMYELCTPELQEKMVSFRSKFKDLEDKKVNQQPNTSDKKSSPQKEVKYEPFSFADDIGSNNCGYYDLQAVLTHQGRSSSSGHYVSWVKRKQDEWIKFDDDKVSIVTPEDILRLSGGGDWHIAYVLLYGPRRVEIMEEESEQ
UniProt Q8TE49, sequence (Q8TE49 whole entry): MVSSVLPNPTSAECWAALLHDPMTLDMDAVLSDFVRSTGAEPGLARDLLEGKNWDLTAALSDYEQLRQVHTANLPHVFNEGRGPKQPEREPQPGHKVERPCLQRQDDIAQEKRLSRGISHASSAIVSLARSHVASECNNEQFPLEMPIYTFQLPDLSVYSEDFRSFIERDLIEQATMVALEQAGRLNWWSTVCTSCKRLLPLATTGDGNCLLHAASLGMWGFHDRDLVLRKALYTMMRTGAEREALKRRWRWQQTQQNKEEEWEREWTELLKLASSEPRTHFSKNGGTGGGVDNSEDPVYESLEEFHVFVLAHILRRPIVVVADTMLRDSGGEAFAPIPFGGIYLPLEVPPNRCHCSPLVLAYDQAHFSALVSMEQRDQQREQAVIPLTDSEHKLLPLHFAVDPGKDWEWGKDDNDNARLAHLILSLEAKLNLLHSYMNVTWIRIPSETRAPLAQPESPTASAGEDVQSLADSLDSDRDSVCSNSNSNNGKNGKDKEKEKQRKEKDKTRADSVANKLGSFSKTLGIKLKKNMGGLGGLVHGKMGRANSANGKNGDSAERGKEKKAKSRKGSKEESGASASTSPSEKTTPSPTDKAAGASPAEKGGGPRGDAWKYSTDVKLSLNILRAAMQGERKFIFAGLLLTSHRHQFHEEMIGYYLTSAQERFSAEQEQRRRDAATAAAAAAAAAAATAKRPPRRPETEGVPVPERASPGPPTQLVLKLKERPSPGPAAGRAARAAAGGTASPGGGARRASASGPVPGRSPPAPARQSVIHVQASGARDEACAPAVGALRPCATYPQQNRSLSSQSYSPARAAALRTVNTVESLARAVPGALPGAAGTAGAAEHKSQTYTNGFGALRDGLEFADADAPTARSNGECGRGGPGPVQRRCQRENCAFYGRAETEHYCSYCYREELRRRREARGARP
UniProt Q92905, sequence (Q92905 whole entry, looked up): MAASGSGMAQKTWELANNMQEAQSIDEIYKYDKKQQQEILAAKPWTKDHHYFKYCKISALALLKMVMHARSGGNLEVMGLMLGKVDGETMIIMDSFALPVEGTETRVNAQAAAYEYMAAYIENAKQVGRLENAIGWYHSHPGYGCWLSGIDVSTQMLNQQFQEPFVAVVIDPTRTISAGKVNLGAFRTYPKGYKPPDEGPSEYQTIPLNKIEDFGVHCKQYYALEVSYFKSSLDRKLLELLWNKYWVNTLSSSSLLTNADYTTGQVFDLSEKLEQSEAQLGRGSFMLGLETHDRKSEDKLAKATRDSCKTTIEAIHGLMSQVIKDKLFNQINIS
UniProt P15374, sequence (P15374 whole entry): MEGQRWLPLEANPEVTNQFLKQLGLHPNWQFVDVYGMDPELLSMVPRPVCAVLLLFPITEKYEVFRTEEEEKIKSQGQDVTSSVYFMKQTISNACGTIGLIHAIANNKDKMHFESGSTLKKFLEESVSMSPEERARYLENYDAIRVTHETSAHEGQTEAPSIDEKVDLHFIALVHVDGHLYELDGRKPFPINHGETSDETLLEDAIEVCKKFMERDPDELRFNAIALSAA

Target	log2 ratio of Biotin-Ahx-Ub-VS probe labelling [1]	log2 ratio of Biotin-Ahx-Ub-VS probe labelling [2]	log2 ratio of Biotin-Ahx-Ub-VS probe labelling [3]	log2 ratio of Biotin-Ahx-Ub-VS probe labelling [4]	log2 ratio of Biotin-Ahx-Ub-VS probe labelling [5]	log2 ratio of Biotin-Ahx-Ub-VS probe labelling [6]	log2 ratio of Biotin-Ahx-Ub-VS probe labelling [7]	log2 ratio of Biotin-Ahx-Ub-VS probe labelling [8]	log2 ratio of Biotin-Ahx-Ub-VS probe labelling [9]	log2 ratio of Biotin-Ahx-Ub-VS probe labelling [10]	log2 ratio of Biotin-Ahx-Ub-VS probe labelling [11]	log2 ratio of Biotin-Ahx-Ub-VS probe labelling [12]	log2 ratio of Biotin-Ahx-Ub-VS probe labelling [13]	log2 ratio of Biotin-Ahx-Ub-VS probe labelling [14]	log2 ratio of Biotin-Ahx-Ub-VS probe labelling [15]	log2 ratio of Biotin-Ahx-Ub-VS probe labelling [16]	log2 ratio of Biotin-Ahx-Ub-VS probe labelling [17]	log2 ratio of Biotin-Ahx-Ub-VS probe labelling [18]
USP48 (UniProt Q86UV5)	-0.00536	-0.0207	-0.24	-0.338	-0.249	-0.456	-0.25	-0.217	-0.179	-0.251	0.0264	-0.519	-0.56	-0.21	-0.0126	-0.405	-0.545	–
UCHL3 (UniProt P15374)	0.39	0.116	0.0229	0.0176	0.122	-0.0569	-0.129	-0.345	0.56	0.214	0.504	0.341	-0.0242	0.0333	0.275	0.103	-0.827	0.117
COPS5 (UniProt Q92905)	-0.228	0.105	-0.102	-0.0488	-0.0269	0.0396	-0.141	-0.303	-0.00505	-0.0303	0.0391	0.0347	0.203	0.0382	0.0301	0.0105	0.27	–
UCHL1 (UniProt P09936)	-1.13 (active)	-1.4 (active)	-1.18 (active)	-1.34 (active)	-1.75 (active)	-1.52 (active)	-1.21 (active)	-1.8 (active)	-1.21 (active)	-1.48 (active)	-0.693	-1.43 (active)	-2.07 (active)	-1.66 (active)	-1.22 (active)	-1.39 (active)	-2.02 (active)	-1.28 (active)
UniProt Q5T2D3	0.0213	-0.301	-0.208	-0.128	-0.269	-0.159	-0.226	-0.0544	-0.17	-0.141	-0.0477	-0.0257	-0.314	-0.239	-0.00242	-0.0389	-0.998	–
ATXN3 (UniProt P54252)	-0.0377	0.0273	-0.0841	-0.487	-0.327	-0.303	-0.0822	-0.171	-0.116	-0.268	-0.254	-0.156	-0.305	-0.206	-0.0451	-0.0869	-1.02 (active)	–
USP7 (UniProt Q93009)	-0.278	-0.0253	-0.0899	-0.604	-0.322	-0.42	-0.32	-0.48	-0.237	-0.376	0.00818	-0.609	-0.186	-0.0702	-0.207	-0.0794	-0.98	–
PRPF8 (UniProt Q6P2Q9)	0.0577	-0.0808	-0.0383	-0.109	-0.0419	-0.249	0.147	0.15	0.137	0.0499	-0.0129	0.139	-0.152	-0.103	0.164	-0.228	0.0652	–
USP14 (UniProt P54578)	-0.0633	0.0378	-0.306	-0.639	-0.518	-0.00359	-0.188	-0.184	0.051	-0.437	-0.178	-0.0389	-0.0892	0.0427	0.00941	-0.0561	-0.675	-0.411
USP42 (UniProt Q9H9J4)	0.361	-0.342	-0.295	-0.305	-0.42	-0.0896	0.113	0.381	0.125	0.374	0.49	0.0331	-0.72	-0.299	-0.0821	-0.125	0.584	–
OTUB1 (UniProt Q96FW1)	-0.0296	0.137	-0.0525	-0.264	-0.26	0.0388	0.388	0.123	0.281	0.165	-0.174	0.116	-0.247	-0.422	0.252	-0.0321	-0.286	0.0718
USP19 (UniProt O94966)	0.00416	-0.0254	-0.108	-0.341	-0.267	-0.381	-0.558	-0.285	-0.171	-0.607	0.00124	-0.175	-0.0817	0.0408	0.0949	-0.207	-0.681	–
UniProt O00507	0.374	0.0497	-0.0879	-0.429	-0.148	0.12	0.023	0.0709	0.409	-0.563	-0.51	0.333	0.0321	0.0835	0.383	-0.338	-0.568	–
OTUD7B (UniProt Q6GQQ9)	0.0222	-1.59 (active)	-1.86 (active)	-0.521	-0.504	-0.33	-1.28 (active)	-0.708	-0.151	-0.187	-0.43	-0.18	-1.84 (active)	-1.31 (active)	-0.129	-0.96	-1.56 (active)	–
UCHL5 (UniProt Q9Y5K5)	-0.0257	-0.148	-0.168	-0.283	-0.314	-0.249	0.0718	-0.0463	-0.292	-0.0414	-0.0581	-0.0659	-0.42	-0.292	-0.0635	-0.29	-1.02 (active)	–
UniProt Q8TE49	-0.309	-0.893	-1.99 (active)	-0.301	-0.547	-0.46	-0.679	-0.769	-0.452	-0.537	-0.377	-0.312	-1.15 (active)	-0.802	-0.46	-0.215	-1.29 (active)	–
UniProt P51784	-0.051	0.138	0.0474	-0.248	-0.0132	0.0405	-0.202	-0.227	0.0778	-0.209	0.0993	-0.126	-0.072	-0.102	0.104	-0.104	-0.628	-0.304
USP5 (UniProt P45974)	0.195	0.3	-0.0515	-0.178	0.00747	0.487	-0.18	-0.356	0.0301	-0.648	-0.209	0.18	-0.00567	-0.0477	0.0345	0.0924	-0.784	–

— the supplement of paper PMC11732987, “Enantioselective OTUD7B fragment discovery through chemoproteomics screening and high-throughput optimisation” (Communications Chemistry, 2025)
